According to PubChem BioAssay (NCATS):
Results filed as inconclusive are left out. A call without a number means that no potency is given here. A number with no mark means an inactive call. The source made the active and inactive calls. The call rests on the fitted dose curve; in most records, active means well fitted curve in the direction sought with a large enough effect; inconclusive means small, poorly fitted or top-dose-only effect, or another doubt; inactive means no such curve, though single readings can be large; an effect the other way counts as inactive or inconclusive.

Key:
Tov-21-G = test: Primary qHTS to identify gynecologic anti-cancer compounds using libraries of approved drugs and bioactive compounds (AID 1345084); conditions: Gynecologic cancer cell panel viability, ATPlite luminescence, 48 h; series mostly up to 57.5 µM; further: nearly all actives have a fitted effect of over 55% in size
Procedure, shortened: (§1)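 Five-point cytotoxicity, 48 h drug exposure at 37 C, 5% CO2, on cells seeded 16 h beforehand. ATP content read by ATPlite luminescence.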

Tov112D = test: as above; conditions: Gynecologic cancer cell panel viability, ATPlite luminescence, 48 h; series mostly up to 57.5 µM
Procedure, shortened: as §1

astro = test: Drug repurposing screens with cells derived from glioblastoma tumor samples (AID 1345199); conditions: viability, ATP luminescence, 48 h; series mostly up to 45.9 µM; further: nearly all actives have a fitted effect of over 40% in size
Procedure, shortened: (§2)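 Four patient lines of CD133+ GBM neurospheres were screened at several concentrations; hits were retested in those lines plus three slower-growing GBM lines, using 48-hour treatment and ATP-based viability.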

[1] = as above; conditions: GBM patient neurospheres viability, ATP luminescence, 48 h
Procedure, shortened: as §2
Potency means the concentration at half of the fitted maximal effect.

CCN1C[C@]2(OC(=O)c3ccccc3NC(C)=O)CC[C@H](OC)[C@@]34[C@@H]2C[C@@H]([C@@H]13)[C@@]1(O)C[C@H](OC)[C@H]2C[C@@H]4[C@]1(O)[C@H]2OC
Potency (Tov-21-G): inactive | Potency (Tov112D): inactive

COC1CC(O[C@H]2CC[C@@]3(C)C(=CCC4C3C(O)[C@@H](O)[C@]3(C)[C@@H](C(C)=O)CC[C@]43O)C2)OC(C)C1OC1CC(OC)C(OC2OC(C)C(O)C(O)C2O)C(C)O1 (stereo not given in full)
activity change, negative = cytotoxicity (Tov-21-G): -7.27% [at 11.6 µM] | activity change, negative = cytotoxicity (Tov112D): 3.02% [at 11.6 µM]

OCCCCC#Cc1cncc(OC[C@@H]2CCN2)c1
Potency (Tov-21-G): inactive | Potency (Tov112D): inactive

COc1cc(C)[nH]c(=O)c1CNC(=O)c1c(C)n([C@H](C)C2CCOCC2)c2ccccc12
Potency (Tov-21-G): inactive | Potency (Tov112D): inactive

CCc1[nH]c2ccc(OC)cc2c1CCN(C)C
Potency (Tov-21-G): inactive | Potency (Tov112D): inactive

CC12CCC3C(CCC4(O)CC(O)CCC34C=O)C1(O)CCC2C1=CC(=O)OC1 (stereo not given)
Potency (Tov-21-G): 708 nM (active) | Potency (Tov112D): 355 nM (active)

CC1=C2C(=O)C3[C@@H](CC=C4C[C@@H](O)CC[C@@]43C)[C@@H]2CC[C@]12O[C@@H]1C[C@H](C)CN[C@H]1[C@H]2C (stereo not given in full)
Potency (Tov-21-G): inactive | Potency (Tov112D): inactive

C=CC(C)(O)CC/C=C(\C)C(=O)O[C@H]1[C@H](O)[C@@H](CO)O[C@@H](OC(=O)[C@]23CCC(C)(C)CC2C2=CCC4[C@@]5(C)CC[C@H](O[C@@H]6O[C@H](CO[C@@H]7OC[C@H](O)[C@H](O)[C@H]7O[C@@H]7OC[C@@H](O)[C@H](O)[C@H]7O)[C@@H](O)[C@H](O)[C@H]6O)C(C)(C)C5CC[C@@]4(C)[C@]2(C)CC3)[C@@H]1OC1OC(C)C(O[C@@H]2OC[C@@H](O)[C@H](O[C@@H]3OC[C@@H](O)[C@H](O)[C@H]3O)[C@H]2O)C(O)C1O (stereo not given in full)
activity change, negative = cytotoxicity (Tov-21-G): 5.83% [at 6.55 µM] | activity change, negative = cytotoxicity (Tov112D): 1.17% [at 6.55 µM]

N#CC(OC1OC(COC2OC(CO)C(O)C(O)C2O)C(O)C(O)C1O)c1ccccc1 (stereo not given)
Potency (Tov-21-G): inactive | Potency (Tov112D): inactive

C=CC(C)(C)c1[nH]c2cccc3c2c1C[C@@H]1[C@@H]3[C@@H](OC(C)=O)[C@H](C)CN1C
Potency (Tov-21-G): inactive | Potency (Tov112D): inactive

OC1(c2ccc(Cl)cc2)c2ccccc2C2=NCCN21 (stereo not given)
Potency (Tov-21-G): inactive | Potency (Tov112D): inactive

COC(=O)C1(C)CCC(=O)C2(C)c3c(O)cc(C(C)C)cc3C(O)C(OC(C)=O)C12 (stereo not given)
Potency (Tov-21-G): inactive | Potency (Tov112D): inactive

C[CH2][Hg][S]c1ccccc1C(=O)O
Potency (Tov-21-G): 35500 nM (active) | Potency (astro): 1580 nM (active)

C=C[C@H]1CN2CC[C@H]1C[C@@H]2[C@@H](O)c1ccnc2ccccc12
Potency (Tov-21-G): inactive | Potency (Tov112D): inactive | activity, negative = cell killing ([1]; at 45.9 µM (top of the series), tumour line B): -7.16% | activity, negative = cell killing ([1]; at 45.9 µM (top of the series), tumour line D): -9.4% | activity, negative = cell killing ([1]; at 46.1 µM (top of the series), tumour line C): 15.7% | Potency ([1]; tumour line A): 17800 nM (active) | Potency (astro): inactive

COc1cc(C(=O)O[C@H]2[C@@H]3C=CO[C@@H](O[C@@H]4O[C@H](CO)[C@@H](O)[C@H](O)[C@H]4O)[C@@H]3[C@@]3(CO)O[C@@H]23)ccc1O
Potency (Tov-21-G): inactive | Potency (Tov112D): inactive
